TDP1 cell CPT – DT40-hTDP1 cell growth loss with CPT; chicken DT40 Tdp1-/-;hTDP1 cells + 20 nM CPT, ATP luminescence, 48 h; Potency, µM (titrated, usually from 46.2 µM), without a hit: top-dose activity change, negative = growth inhibition, most hits filed as inhibitors; 12% of 420,000 active; AID 686979; further: potency means the concentration at half of the fitted maximal effect; nearly all actives have a fitted effect of over 55% in size
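Chicken DT40 Tdp1-/- cells stably complemented with human TDP1 were seeded at 400 cells/well in medium containing 20 nM camptothecin, exposed to pin-transferred compounds, and grown at 37 °C for at least 48 hr. Viability was read as ATP luminescence.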
IL-1B inflam inh – inflammasome signaling inhibition, IL-1 beta readout | 4.7% of 360,000 active | THP-1 LPS/ATP IL-1B secretion, AlphaLISA, 16 h; active compounds read low | activity change, % at 57.5 µM | AID 743279; in the data active means activity change below about -50%; inconclusive means mostly about -30% to -49%
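Secreted IL-1B measured by AlphaLISA bead assay after 16 h compound exposure of THP-1 cells; compounds (final up to 57.5 uM) added 1 h before LPS (250 ng/mL) and ATP (1.25 mM) stimulation; lower signal means less secretion.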
Gal4-VP16 FLuc – inhibits Gal4-VP16 luciferase reporter, ROR gamma counter-screen. Potency, µM (doses to about 53.6 µM), for inactives: top-dose activity, negative = inhibition, hits mostly inhibitors. 3.5% of 310,000 active. Drosophila S2 Gal4-VP16 UAS-luciferase, luminescence, 20 h;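 further: Gal4-VP16 expression switched on by copper sulfate through the metallothionein promoter; potency means the concentration at half of the fitted maximal effect; nearly all actives have a fitted effect of over 50% in size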
TDP1 cell noCPT – qHTS for Inhibitors of human tyrosyl-DNA phosphodiesterase 1 (TDP1): qHTS in cells in absence of CPT; DT40 Tdp1-/- hTDP1 cells, no CPT, ATP luminescence, 48 h; Potency, µM (doses to about 46.2 µM), for inactives: top-dose activity change, negative = growth inhibition, most hits filed as inhibitors; 15% of 420,000 active; further: potency means the concentration at half of the fitted maximal effect; nearly all actives have a fitted effect of over 55% in size
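Compound effects on proliferation are scored in DT40 Tdp1-/-;hTDP1 cells in the absence of CPT. ATP levels (CellTiter-Glo luminescence) are recorded after a ≥48 hr, 37 °C incubation.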
RORgamma inh – blocks mouse ROR gamma transcriptional activity; Potency, µM (doses to about 53.6 µM), for the others: top-dose activity change, negative = inhibition, most hits filed as inhibitors; P51450; 5.4% of 310,000 active; AID 2551; Drosophila S2 Gal4-RORgamma UAS-luciferase reporter, 20 h; further: potency means the concentration at half of the fitted maximal effect; nearly all actives have a fitted effect of over 60% in size
Target sequence (P51450 whole entry, looked up, the tested form may be a part): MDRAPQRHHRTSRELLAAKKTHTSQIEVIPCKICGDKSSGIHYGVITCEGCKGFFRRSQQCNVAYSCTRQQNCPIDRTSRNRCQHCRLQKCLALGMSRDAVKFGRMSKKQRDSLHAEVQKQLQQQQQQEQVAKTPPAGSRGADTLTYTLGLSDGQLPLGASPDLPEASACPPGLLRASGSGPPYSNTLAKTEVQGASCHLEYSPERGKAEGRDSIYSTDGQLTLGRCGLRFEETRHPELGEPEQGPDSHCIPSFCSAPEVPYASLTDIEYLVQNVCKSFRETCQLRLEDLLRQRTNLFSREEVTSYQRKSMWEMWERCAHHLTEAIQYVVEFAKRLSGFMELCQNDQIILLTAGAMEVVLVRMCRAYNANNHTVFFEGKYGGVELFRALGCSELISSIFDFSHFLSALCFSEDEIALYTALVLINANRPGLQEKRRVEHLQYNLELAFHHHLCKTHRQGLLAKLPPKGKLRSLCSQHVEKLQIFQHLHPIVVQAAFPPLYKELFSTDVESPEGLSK
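Stable Schneider cell line, Gal4 DNA-binding domain fused to ROR gamma, UAS-luciferase. Cmpd 1 hr RT → CuSO4 700 uM final → 20 hr RT → luciferase reagent 10 min → luminescence.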
LDHA inh – inhibitors of human lactate dehydrogenase A; purified LDHA, NADH/diaphorase-resazurin fluorescence; active compounds read low; activity change, % (values are at about 110 or 230 µM); 0.15% of 480,000 active; P00338; in the data active means activity change below about -30%; inconclusive means mostly about -25% to -30%;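 further: plate controls were DMSO wells for no effect and wells without enzyme for full effect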
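Human LDH5 at 2 nM final in Tris HCl pH 7.4 with 0.06 mM NADH and 0.2 mM pyruvate, reacted 5 minutes at room temperature. Remaining NADH coupled via diaphorase/resazurin; resorufin fluorescence read at 0 and 20 minutes, normalized to enzyme-free and DMSO wells.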
* hit, by the source's call; u = inconclusive; x = no result shown; ! = not active in a repeat; [ ] = dose if it differs, or a comment. An excerpt weighted towards active compounds, which were near 18% of everything screened. Unless noted, the call rests on the fitted dose curve; in most records, active means well fitted curve in the direction sought with a large enough effect; inconclusive means small, poorly fitted or top-dose-only effect, or another doubt; inactive means no such curve, though single readings can be large; an effect the other way counts as inactive or inconclusive. Unless noted, on the % scale 0 is the no-effect control and ±100 the full control effect.

SMILES | TDP1 cell CPT | IL-1B inflam inh | Gal4-VP16 FLuc | TDP1 cell noCPT | RORgamma inh | LDHA inh
O=C(c1ccc(Cl)cc1)C1CCCN(Cc2cccc3ncccc23)C1 (stereo unspecified) | 18µM* | 15 | -6% | 15µM* | -8% | -5
CCCc1cc(N2CCN(c3ccc(OC)cc3)CC2)n2cnnc2n1 | 16µM* | x | x | 12µM* | x | 0
COc1ccc(-n2nnnc2C(c2ccccc2OC(F)(F)F)N2CCC3(CC2)C(=O)NCN3c2ccccc2)cc1 (stereo unspecified) | 18µM* | 0 | x | 23µM* | x | -8
COC(=O)C1=C(c2ccc(Cl)c(C(F)(F)F)c2)C[C@@H]2CC[C@H]1N2C(=O)NCCOc1ccccc1Cl | u | -82* | x | u | x | 2
CC1=C(C/C(C)=C/c2ccccc2)/C(=C/CO)[C@@H]2OC(=O)O[C@]2(C)C12CC2 | 8.2µM* | 4 | x | 12µM* | x | 3
Cc1noc(C)c1COc1ccc(CC(=O)N2CCCN(C)CC2)cc1 | x | x | x | x | x | -6
CN1CCC2=C[C@@H](O)[C@@H]3OC(=O)c4cc5c(cc4C3C21)OCO5 (stereo partly specified) | -25%[9.04 µM] | x | -29% | -26%[9.04 µM] | 3% | x
N[C@H](CCCCCP(=O)(O)O)C(=O)O | -6% | x | -9% | 0% | 19% | x
Cc1ccc(C(=O)c2cn(CC(=O)Nc3ccc(C(C)C)cc3)c3nc(C)ccc3c2=O)cc1 | 6.5µM* | x | x | 6.5µM* | x | -16
CCCCn1c(CN2CCN(c3ccc(F)cc3)CC2)nc2c1c(=O)n(C)c(=O)n2C | 1.6µM* | 47 | -3% | 1.6µM* | u | -8
COc1cccc(-n2c(/C=C/c3ccccn3)nc3ccccc3c2=O)c1 | u | -84* | -9% | u | u | -2
Cc1cc(=O)c2ccccc2[se]1 | x | x | x | x | x | -1
O=C(O)Cc1cccnc1C(=O)O | 1% | x | -7% | -9% | -7% | x
Cc1cccc(-n2nnnc2C2(NC(C)C)CCCCC2)c1 | x | x | x | x | x | 0
c1ccc(C2(N3CCCCC3)CCCCC2)cc1 | 3% | 15 | x | -18% | x | -4
C#CCN1C(=O)S/C(=C\c2ccc(N3CCOCC3)cc2C)C1=O | u | 0 | 25% | 7.3µM* | 11% | -11
COC12C(COC(N)=O)C3=C(C(=O)C(C)=C(N)C3=O)N1CC1C2N1C (stereo unspecified) | 0.052µM* | 6 | -14% | 0.065µM* | -35% | 17
CCc1nc2ccc(C(=O)NCCN3CCNC3=O)cn2c1N(CC)Cc1cccc(Br)c1 | u | -4 | x | u | x | -6
Cc1ccccc1-n1c(/C=C/c2ccccc2F)nc2ccccc2c1=O | 21µM* | x | x | 8.2µM* | x | 2
N#CCCn1cc(C(=O)Nc2ccc([N+](=O)[O-])cc2)c(-c2ccccc2)n1 | -6% | 12 | -2% | -11% | 11% | -7
COC(=O)[C@@H]1N=C(c2ccc(OC)cc2)O[C@]12C(=O)N(Cc1ccc(OC)cc1)c1ccccc12 | 18µM* | 0 | x | u | x | 3
C=CC[C@@H](CC(=O)N(CCO)Cc1ccccc1)C(=O)NC[C@@H](OC(=O)[C@@H](CC=C)CC(=O)OC(C)(C)C)c1ccccc1 | u | u | x | u | x | 9
CC[C@]1(C2=NCCN2)Cc2ccccc2O1 | 5% | x | -9% | -20% | 14% | x
CCCCn1nnnc1C(c1ccc(OC)cc1)N1CCC2(CC1)C(=O)NCN2c1ccccc1 (stereo unspecified) | 18µM* | -13 | x | u | x | -2
CN1C(C(=O)NCc2cccc(C(F)(F)F)c2)CC2Cn3c(nc4cc5ccccc5cc43)C21 (stereo unspecified) | u | -7 | 0% | 18µM* | 20% | -1
SMILES | TDP1 cell CPT | IL-1B inflam inh | Gal4-VP16 FLuc | TDP1 cell noCPT | RORgamma inh | LDHA inh
COc1ccc(C2=NCC(=O)N(CC(=O)Nc3ccc(F)cc3F)c3sc4c(c32)CCC4)cc1 | x | x | x | x | x | 3
CN(C)C(=O)Nc1ccc(Cl)cc1 | x | x | 19% | x | -1% | x
COC(=O)C1=C(c2cccc(OCc3ccccc3)c2)C[C@@H]2CC[C@H]1N2C(=O)NCCOc1ccc(OC)cc1 | 23µM* | -11 | x | u | x | 0
NC(=O)c1cc(N2CC2)c([N+](=O)[O-])cc1[N+](=O)[O-] | 0.15µM* | -5 | x | 0.037µM* | x | -8
CCCCn1c(O)c(C(CC)=NCc2cc(OC)cc(OC)c2)c(=O)[nH]c1=O | u | -10 | -12% | 23µM* | u | 1
CC(OC(=O)c1cn(C)c2ccccc12)C(=O)NC(N)=O (stereo unspecified) | x | x | x | x | x | -5
Cc1ccc(C2CC3CCC(C2)N3Cc2ccccc2F)cc1 (stereo unspecified) | u | -85* | 4% | u | -11% | -5
O=c1c2ccccc2nc(-c2ccoc2)n1-c1ccccc1 | -26% | -5 | -12% | -26% | 8% | -1
CN(C)C1CSSSC1 | x | x | -1% | x | u | x
C[C@@H]1CN([C@@H](C)CO)C(=O)c2cccc(NC(=O)c3ccncc3)c2O[C@@H]1CN(C)Cc1ccc(-c2ccccc2)cc1 | u | u | x | u | x | 1
N#Cc1cc2c(nc1SCC(=O)Nc1cc(Cl)ccc1Cl)C1CCN2CC1 | 18µM* | 126 | -3% | u | u | -3
Fc1ccc(CNCCc2ccccc2F)cc1 | -7% | -27 | 8% | -14% | 4% | -4
O=c1cccc2n1CC1CC2CN2CCCCC12 (stereo unspecified) | 4% | x | -8% | 16% | -8% | x
COc1ccc(C(=O)Cn2c(NCCCl)nc3ccccc32)cc1 | 21µM* | -2 | 0% | -26% | -21% | 0
CCOC(=O)C1=C(N)OC(c2ccccc2)=C(C(=O)OCC)C12C(=O)Nc1ccc(Br)cc12 (stereo unspecified) | x | x | x | x | x | 9
CN1CCN(c2ccc([N+](=O)[O-])c3cnccc23)CC1 | x | x | x | x | x | 11
O=C(CN1CCOCC1)c1cccc2ccccc12 | -24% | -2 | -18% | u | -14% | -1
